In PubChem BioAssay (NCI) one finds growth data, which are given here for 13 compounds.

Test systems include NCI-H23 lung; NCI-H226 lung; NCI-H322M lung; HOP-62 NSCLC; NCI-H460 lung; HOP-92 NSCLC; NCI-H522 lung; A549/ATCC NSCLC; 786-0 renal; COLO 205 colon.
Common to all, as to test: NCI-60 one-dose screen, 48 h (100 = growth as untreated, 0 = no growth, -100 = all killed)
Common to all, as to conditions: 10 µM

Values joined by “and” are separate entries in the source; they are usually repeats but may differ in a detail not shown here. Equal values may be shown once. This is part of a sample that, as a whole, favours compounds with a hit. Of some 83,000 tested, about 20% had one in any assay.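 In brief: 96-well plates, 48 h treatment, single concentration, percent growth endpoint.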 Active and inactive are the calls of the source. How the source made its calls: active means growth percent below 10; inactive means the rest.

Regarding `CS(=N)(=O)CCC(N)C(=O)O` (stereo not drawn), the growth in the assay on NCI-H23 lung is 95.2% (inactive); with NCI-H226 lung, 101% (inactive); in the assay on NCI-H322M lung it was 108% (inactive); with HOP-62 NSCLC, 98.3% (inactive); in the assay on NCI-H460 lung, 112% (inactive); with HOP-92 NSCLC it was 106% (inactive). In addition, the growth is 96.9% (inactive) with NCI-H522 lung, 97.8% (inactive) in the assay with A549/ATCC NSCLC, 102% (inactive) in the assay on 786-0 renal and 122% (inactive) with COLO 205 colon.
`O=c1[nH]c2ccccc2n1C1CCN(CCCC(c2ccc(F)cc2)c2ccc(F)cc2)CC1`: the growth with NCI-H23 lung was 59.8% (inactive) and 38% (inactive); in the assay on NCI-H226 lung, 92.1% (inactive) and 61.6% (inactive); in the assay on NCI-H322M lung it was 64.2% (inactive) and 67.5% (inactive); in the assay with HOP-62 NSCLC, 84% (inactive) and -30.2% (active); with NCI-H460 lung, -0.452% (active) and 2.65% (active); in the assay on HOP-92 NSCLC, -42.3% (active) and 27.1% (inactive). In addition, the growth in the assay on NCI-H522 lung was 62.3% (inactive) and 33.6% (inactive); with A549/ATCC NSCLC it was 39.5% (inactive) and 10.9% (inactive); with 786-0 renal, -43.7% (active) and -57.1% (active); in the assay on COLO 205 colon, -50.3% (active) and -70.3% (active).
Regarding `O=S(=O)(F)c1ccc(Cl)cc1`, the growth with NCI-H23 lung was 100% (inactive); in the assay with NCI-H226 lung, 109% (inactive); in the assay with NCI-H322M lung, 123% (inactive); in the assay on HOP-62 NSCLC, 106% (inactive); in the assay with HOP-92 NSCLC, 86.8% (inactive); in the assay on NCI-H522 lung, 101% (inactive). Further, the results for the growth in the assay with A549/ATCC NSCLC, in the assay on 786-0 renal and in the assay with COLO 205 colon were 98.3% (inactive), 107% (inactive) and 107% (inactive), respectively.
`O=C1C=Cc2ccccc2C1=O`: the growth is 73.5% (inactive) in the assay on NCI-H23 lung; 100% (inactive) in the assay with NCI-H226 lung; 100% (inactive) in the assay on NCI-H322M lung; 73% (inactive) in the assay with HOP-62 NSCLC; 78.7% (inactive) with NCI-H460 lung; 93.7% (inactive) with HOP-92 NSCLC. The growth in the assay with NCI-H522 lung was 47.2% (inactive); in the assay on A549/ATCC NSCLC it was 97.9% (inactive); with 786-0 renal it was 110% (inactive); in the assay on COLO 205 colon, 117% (inactive).
Take `S=C=NCCc1ccccc1`: the growth in the assay on NCI-H23 lung was 20% (inactive); in the assay with NCI-H226 lung, 85.8% (inactive); with NCI-H322M lung it was 110% (inactive); with HOP-62 NSCLC, 85.2% (inactive); in the assay with HOP-92 NSCLC it was 56.5% (inactive); in the assay on NCI-H522 lung it was 44.1% (inactive). Moreover, the growth in the assay with A549/ATCC NSCLC was 61.7% (inactive); in the assay with 786-0 renal, 71.5% (inactive); in the assay on COLO 205 colon, 63.1% (inactive).
On to `O=C(CBr)Nc1ccccc1`, for which the growth in the assay with NCI-H23 lung is 93.1% (inactive); in the assay on NCI-H226 lung it was 98.4% (inactive); in the assay with NCI-H322M lung, 97.9% (inactive); in the assay on HOP-62 NSCLC, 109% (inactive); in the assay with NCI-H460 lung, 107% (inactive); in the assay on HOP-92 NSCLC, 101% (inactive). Further, the growth was -84% (active) with NCI-H522 lung, 98.5% (inactive) with A549/ATCC NSCLC, 102% (inactive) in the assay with 786-0 renal and 116% (inactive) in the assay with COLO 205 colon.
Turning to `C/C1=C\[C@H](C)C[C@H](C)OC(=O)C[C@H](c2ccc(O)cc2)NC(=O)[C@@H](Cc2c(Br)[nH]c3ccccc23)N(C)C(=O)[C@H](C)NC(=O)[C@@H](C)C1`, the growth was -4.18% (active) in the assay with NCI-H23 lung; -6.93% (active) with NCI-H226 lung; 8.82% (active) in the assay with NCI-H322M lung; -40.4% (active) in the assay with HOP-62 NSCLC; -13% (active) in the assay on NCI-H460 lung; -62.5% (active) with NCI-H522 lung. Besides, the growth is 3.5% (active) in the assay with A549/ATCC NSCLC, -55.9% (active) in the assay on 786-0 renal and 9.93% (active) with COLO 205 colon.
In the case of `O=C(O)c1cc(Cc2ccc(O)c(C(=O)O)c2)ccc1O` (tested in a mixture with another compound), the growth was 87.6% (inactive) in the assay with NCI-H23 lung; 88.7% (inactive) in the assay with NCI-H226 lung; 87% (inactive) with NCI-H322M lung; 79.3% (inactive) in the assay with HOP-62 NSCLC; 65.9% (inactive) in the assay with NCI-H460 lung; -49.4% (active) with HOP-92 NSCLC. The growth in the assay with NCI-H522 lung is -49.9% (active); in the assay with A549/ATCC NSCLC, 79.9% (inactive); with 786-0 renal it was 78% (inactive); in the assay with COLO 205 colon it was 42.4% (inactive).
As to `CC12OOC(c3ccccc31)c1c2ccc2ccccc12` (stereo not drawn), the growth in the assay on NCI-H23 lung was 32.7% (inactive); in the assay with NCI-H226 lung it was 86.7% (inactive); in the assay on NCI-H322M lung, 76.8% (inactive); with HOP-62 NSCLC, 73.3% (inactive); with HOP-92 NSCLC it was -61.9% (active); in the assay on NCI-H522 lung, -91.2% (active). Also, the growth with A549/ATCC NSCLC is 65.4% (inactive); in the assay with 786-0 renal it was 66.1% (inactive); in the assay on COLO 205 colon, -65.4% (active).
Turning to `Oc1ccccc1-c1ccccc1`, the growth was 98.9% (inactive) and 104% (inactive) in the assay on NCI-H23 lung; 104% (inactive) and 99.3% (inactive) in the assay on NCI-H226 lung; 91.5% (inactive) and 109% (inactive) in the assay with NCI-H322M lung; 101% (inactive) and 103% (inactive) in the assay with HOP-62 NSCLC; 98.7% (inactive) and 112% (inactive) in the assay on HOP-92 NSCLC; 95.2% (inactive) with NCI-H522 lung. Further, the growth was 100% (inactive) and 95.8% (inactive) in the assay with A549/ATCC NSCLC; 105% (inactive) in the assay with 786-0 renal; 110% (inactive) and 112% (inactive) with COLO 205 colon.
As to `CCOP(=O)(OCC)/C(C#N)=C/c1ccc(Br)cc1`, the growth was 92.9% (inactive) in the assay with NCI-H23 lung; 96.2% (inactive) in the assay on NCI-H226 lung; 105% (inactive) in the assay on NCI-H322M lung; 89.7% (inactive) in the assay with HOP-62 NSCLC; 104% (inactive) in the assay with NCI-H460 lung; 69.6% (inactive) in the assay on HOP-92 NSCLC. Besides, the growth with NCI-H522 lung was 89.7% (inactive); with A549/ATCC NSCLC it was 102% (inactive); with 786-0 renal, 104% (inactive); with COLO 205 colon it was 109% (inactive).
Regarding `CN(C)CC1(N)C(=O)NC(=O)NC1=O`, the growth in the assay on NCI-H23 lung is 98.6% (inactive); in the assay on NCI-H226 lung it was 87.7% (inactive); in the assay on NCI-H322M lung, 104% (inactive); with HOP-62 NSCLC it was 98.1% (inactive); in the assay with NCI-H460 lung it was 107% (inactive); in the assay with HOP-92 NSCLC, 112% (inactive). Moreover, the growth in the assay on NCI-H522 lung was 96.4% (inactive); in the assay on A549/ATCC NSCLC, 94.2% (inactive); with 786-0 renal, 102% (inactive).
In the case of `CN(CCCl)c1ccc(/C=C/C2=[N+](C)c3ccccc3C2(C)C)cc1`, the growth was 9.42% (active) in the assay on NCI-H23 lung; 46.6% (inactive) with NCI-H226 lung; 46.7% (inactive) in the assay with NCI-H322M lung; 41.1% (inactive) in the assay on HOP-62 NSCLC; 31.1% (inactive) with HOP-92 NSCLC; 30.4% (inactive) in the assay on NCI-H522 lung. Besides, the values for the growth in the assay on A549/ATCC NSCLC, with 786-0 renal and with COLO 205 colon were 31.8% (inactive), 57.6% (inactive) and -7.09% (active), respectively.
